Screens from PubChem BioAssay.
Vaccinia pol inh – blocks vaccinia virus processive DNA synthesis | in vitro processive DNA synthesis, absorbance read-out; active compounds read low | normalized absorbance, % (no concentration beside the values) | 46,000 tested, 0.94% active | AID 493162; in the data active = normalized absorbance mostly below about 85%, no sharp cut-off; inactive = mostly above about 86%
Large screens that a line does not name were inactive; ! = not confirmed by another sample. Shown is part of a subset that was picked to be rich in hits.

O=C(Nc1ccc(F)cc1)C1C2C3CCC(C3)C12 (stereo not given)	none
O=C(O)c1ccc(CS(=O)(=O)c2ccccc2)o1	Vaccinia pol inh 19.0
CC(C)CCn1c(O)c(N=O)c2ccccc21	none
Cc1ccc2nc(Cl)c3cc(C(=O)N(CCN(C)C)Cc4ccco4)sc3c2c1	Vaccinia pol inh 53
NC(=O)NC(=O)Cc1ccccc1	none
COc1ccc(OC)c(NC(=O)c2cccnc2)c1	none
COc1ccc2c(C#N)c3ccccn3c2c1	Vaccinia pol inh 72.0
Cc1nc2ccccc2c2oc(C(=O)NCCN(C)C3CCCCC3)cc12	Vaccinia pol inh 46
COc1ccc2c(c1)=C(c1sc(=S)[nH]c1O)C(=O)N=2	none
COc1ccccc1C(=O)COC(=O)Cc1ccccc1F	none
CC(C)Cn1c2ccccc2c2nc3ccccc3nc21	none
NS(=O)(=O)c1ccc2nc(NC(=O)C3CCCCC3)sc2c1	none
OC(COc1ccccc1Br)CN1CCNCC1 (stereo not given)	none
Clc1cccc(OCCN2CCN(c3ccccc3)CC2)c1	none
O=C(NCCCN1CCCCC1)c1ccc2nc(N3CCCCC3)sc2c1	none
OC(CN1CCN(c2cccc(Cl)c2)CC1)Cn1c2ccccc2c2ccccc21 (stereo not given)	none
COC(=O)c1ccc2nc(NC(=O)C(C)C)sc2c1	none
O=C(O)c1ccc2[nH]c3c(c2c1)CSCC3	none
O=C(COC(=O)Cc1ccsc1)NC1CCCCCC1	none
CCOC(=O)c1cc(-c2ccnn2S(=O)(=O)c2cccc(C(F)(F)F)c2)on1	Vaccinia pol inh 69
O=C(CNC(=S)N(Cc1ccccc1)Cc1cccs1)NC1CCCCC1	Vaccinia pol inh 77
Cc1ccc(S(=O)(=O)NCC(O)Cn2c3ccccc3c3ccccc32)cc1 (stereo not given)	none
O=c1oc2ccccc2n1CCOc1cccc2ccccc12	none
COc1ccc(Nc2ccnc3ccccc23)cc1	none
CCOC(=O)c1cc2c(=O)n3cc(C)ccc3nc2n(Cc2ccco2)c1=N	none
COC(=O)c1ccc(-n2nnnc2SCCCC(=O)c2ccc(F)cc2)cc1	none
CCOc1ccc(NC(=O)CN2C(=O)S/C(=C/c3ccc(Cl)cc3)C2=O)cc1	none
COc1ccc(NC(C)=O)cc1C	none
COc1ccc(C(=O)Oc2ccc3oc(=O)sc3c2)cc1OC	none
COC(=O)CSC1=C(C#N)C(=O)NC(/C=C/c2ccccc2)S1 (stereo not given)	none
Cc1ccccc1NC(=O)/C=C/c1ccc2c(c1)OCO2	none
CC(=O)N[C@@H](Cc1c[nH]c2ccccc12)C(=O)O	none
CC1(C)NC(=O)N(CC(O)Cn2c3ccccc3c3ccccc32)C1=O (stereo not given)	none
O=C(O)c1ccccc1NS(=O)(=O)/C=C/c1ccccc1	none
O=C(O)/C=C/c1ccc(I)o1	none
Cc1c(C(=O)NC2CCCC2)oc2ccc3c(c12)C=CC1(CCCC1)O3	none
COc1cccc2cc(C(=O)N3CCN(c4ccccc4)CC3)c(=O)oc12	none
Cn1c2c(c(=O)n(C)c1=O)CN(C1CCCC1)CN2	none
O=C1C2C3C=CC(C3)C2C(=O)N1CCO (stereo not given)	none
Cc1ccc(C(=O)C2C(=O)N(c3ccccc3)C(=O)N(c3ccccc3)C2=O)cc1	none
CN(C)Cc1ccc2ccc3cccc4ccc1c2c34	Vaccinia pol inh 12
CC(=O)NCc1nc2ccccc2n1Cc1ccccc1	none
CC1=C(C(=O)NC2CCCCC2)C2(CCCCC2)OC1=O	none
CCN1CCCC1CNC(=O)c1ccc2c(c1)sc1nc(-c3cccc(OC)c3)cn12 (stereo not given)	Vaccinia pol inh 46.9
C[C@@]1(C(=O)O)CC[C@]2(C)CC[C@]3(C)C4=CC=C5C=C(O)C(=O)C=C5[C@]4(C)CC[C@@]3(C)[C@@H]2C1	Vaccinia pol inh 77.0
CC(C)Nc1ccc(Nc2ccnc3cc4ccccc4cc23)cc1	Vaccinia pol inh 10
CC1=C(C(=O)OC2CCCC(C)C2)C(c2ccccc2Cl)NC(=O)N1C (stereo not given)	none
CC(=O)NC(Cc1ccc(F)cc1)C(=O)OCc1ccccc1 (stereo not given)	none
O=C(CC12CC3CC(CC(Br)(C3)C1)C2)OCC(=O)N1CCCC1	none
CC(CBr)(NS(=O)(=O)c1ccccc1)c1ccccc1 (stereo not given)	Vaccinia pol inh 65
CCOC(=O)CCC(=O)O[C@H]1[C@H](O[C@@H]2[C@@H](C)[C@H](O[C@H]3C[C@@](C)(OC)[C@@H](O)[C@H](C)O3)[C@@H](C)C(=O)O[C@H](CC)[C@@](C)(O)[C@H](O)[C@@H](C)C(=O)[C@H](C)C[C@@]2(C)O)O[C@H](C)C[C@@H]1N(C)C	none
COc1cc2cc(=O)[nH]c(C)c2cc1OC	none
O=C(O)c1ccc(CSCc2ccccc2)o1	none
NC(=Nc1ccccc1)NC(=O)c1nc(Cl)c(N)nc1N	Vaccinia pol inh 51
CCCCC[C@H](O)/C=C/[C@@H]1[C@@H](C/C=C\CCCC(=O)O)[C@H]2CO[C@@H]1C2	none
COc1ccc2c(c1OC)C(=O)O[C@H]2[C@@H]1c2ccccc2CCN1C	none
COc1ccc(OCc2c(C#N)c3ccccc3n2C)cc1	none
O=C(CCS(=O)(=O)c1ccc(Br)s1)Nc1cccc(C(F)(F)F)c1	none
CC1CCN(CCCNC(=O)c2ccc(/C=C3\Oc4ccccc4NC3=O)cc2)CC1	Vaccinia pol inh 70
Cc1ccc2oc(=O)c3cc(C(=O)Nc4ccc5c(C)cc(=O)oc5c4)sc3c2c1	none
O=C(O)c1cccc(N2C(=O)/C(=C/c3ccccc3)SC2=S)c1	Vaccinia pol inh 90
CCn1c2ccccc2c2cc(C=Nc3ccc(Cl)cc3)ccc21	none
Cc1ccc(Cn2nnc3c(=O)n(Cc4cccc(C)c4)cnc32)cc1	none
O=c1c2nnn(Cc3ccc(F)cc3)c2ncn1Cc1ccc(F)cc1	Vaccinia pol inh 69.2
O=C1NC(=S)N(c2ccccc2)C(=O)/C1=C/C=C/c1ccco1	Vaccinia pol inh 53
Brc1ccc2noc(-c3ccccc3)c2c1	none
O=C1/C(=C/C=C/c2ccccc2)SC(=S)N1c1cccc(F)c1	none
O=C(O)c1ccccc1C(=O)NCCCn1ccnc1	none
COc1ccccc1CNCC(O)Cn1c2ccccc2c2ccccc21 (stereo not given)	none
COc1ccc2cc3cc(C(=O)NCCN4CCN(c5ccccc5F)CC4)sc3nc2c1	none
CCc1nnc(Cn2nnc3c(=O)[nH]c(C(=O)Nc4ccc(C)cc4)nc32)s1	none
CC1CCN(C(=O)CN2N=C(c3ccccc3)CCC2=O)CC1	none
CC1CC(=O)N(Cc2ccc(F)cc2)c2ccccc2S1(=O)=O (stereo not given)	none
CC(=O)N(c1ccc(C(C)C)cc1)C1C=CS(=O)(=O)C1 (stereo not given)	none
O=C(NCCSc1c[nH]c2ccccc12)c1ccc(S(=O)(=O)N2CCCC2)cc1	none
CCc1ccc(OCCCC(=O)Nc2ncn[nH]2)cc1	none
Cc1ccc(S(=O)(=O)CCC(=O)O)cc1C	none
Cc1cc(OC(=O)c2ccco2)nc(SCc2c(Cl)cccc2Cl)n1	Vaccinia pol inh 50
Cc1ccc2cc(CCNC(=O)c3ccc(S(=O)(=O)N(C)C)cc3)c(=O)[nH]c2c1	none
CCSC1=C(C#N)C(=O)NC(C(C)C)S1 (stereo not given)	none
CC(C)(C)c1cc(CCC(=O)NCCN)cc(C(C)(C)C)c1O	none
Cn1c(C(=O)NCCc2ccc(Cl)cc2)cc2c(=O)n(C)c3ccccc3c21	none
